Assay outcomes as filed in PubChem BioAssay.
Only some compounds are listed: those with a hit (about 18% of all), similar ones and a draw of the others.
TGFb inhibitor: TGF-b pathway inhibition; HepG2 CAGA-GFP TGF-b/SMAD3 reporter, GFP fluorescence, 18 h; TGF-beta stimulated, 500 pg/mL final; Potency, µM (top dose mostly 46.1 µM), most hits filed as inhibitors; 410,000 compounds, 1.2% hits; AID 588855; note: nearly all actives have a fitted effect of over 65% in size
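GFP signal (ex488/em500-530) from TGF-beta-stimulated HEPG2 CAGA-GFP cells, 500 pg/mL final, 18 h at 37 degrees C in DMEM plus 1% FBS, normalized to unstimulated and DMSO-stimulated controls.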
TDP1 cell CPT: growth inhibition of DT40 Tdp1-/-;hTDP1 cells with camptothecin (screen for TDP1 inhibitors). AID 686979. chicken DT40 Tdp1-/-;hTDP1 cells + 20 nM CPT, ATP luminescence, 48 h. Potency, µM (titrated, usually from 46.2 µM), usual class: inhibitors. 420,000 compounds, 12% hits; note: nearly all actives have a fitted effect of over 55% in size
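Chicken DT40 Tdp1-/- cells stably complemented with human TDP1 were seeded at 400 cells/well in medium containing 20 nM camptothecin, exposed to pin-transferred compounds, and grown at 37 °C for at least 48 hr. Viability was read as ATP luminescence.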
HepG2 tox: counter-screen for TGF-b inhibitors: cytotoxicity in HepG2 cells; HepG2 CAGA-GFP viability, ATP luminescence, 18 h; Potency, µM (series often up to 46.1 µM), most hits filed as cytotoxic; 410,000 compounds, 0.76% hits; AID 588856
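CellTiter-Glo luminescence gave cytotoxicity after 18 hours at 37 degrees C. The cells were HepG2 CAGA-GFP in 1% FBS DMEM, stimulated with 500 pg/mL TGF-beta after compound addition. %Activity was normalised to no-cell wells (complete cell-killing) and DMSO (no toxicity), and curves were fitted and classified.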
IL-1B inflam inh: inflammasome signaling inhibition, IL-1 beta readout. THP-1 LPS/ATP IL-1B secretion, AlphaLISA, 16 h; hits give low values. activity change, % at 57.5 µM. 360,000 compounds, 4.7% hits; in the data active = activity change below about -50%; inconclusive = mostly about -30% to -49%
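Secreted IL-1B measured by AlphaLISA bead assay after 16 h compound exposure of THP-1 cells; compounds (final up to 57.5 uM) added 1 h before LPS (250 ng/mL) and ATP (1.25 mM) stimulation; lower signal means less secretion.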
TDP1 block: inhibitors of human tyrosyl-DNA phosphodiesterase TDP1; Q9NUW8; Potency, µM (highest dose often 130 µM), hits mostly inhibitors; AID 485290; recombinant TDP1, AlphaScreen DNA substrate cleavage; 350,000 compounds, 0.28% hits; note: nearly all actives have a fitted effect of over 40% in size
Target sequence (Q9NUW8 whole entry, looked up): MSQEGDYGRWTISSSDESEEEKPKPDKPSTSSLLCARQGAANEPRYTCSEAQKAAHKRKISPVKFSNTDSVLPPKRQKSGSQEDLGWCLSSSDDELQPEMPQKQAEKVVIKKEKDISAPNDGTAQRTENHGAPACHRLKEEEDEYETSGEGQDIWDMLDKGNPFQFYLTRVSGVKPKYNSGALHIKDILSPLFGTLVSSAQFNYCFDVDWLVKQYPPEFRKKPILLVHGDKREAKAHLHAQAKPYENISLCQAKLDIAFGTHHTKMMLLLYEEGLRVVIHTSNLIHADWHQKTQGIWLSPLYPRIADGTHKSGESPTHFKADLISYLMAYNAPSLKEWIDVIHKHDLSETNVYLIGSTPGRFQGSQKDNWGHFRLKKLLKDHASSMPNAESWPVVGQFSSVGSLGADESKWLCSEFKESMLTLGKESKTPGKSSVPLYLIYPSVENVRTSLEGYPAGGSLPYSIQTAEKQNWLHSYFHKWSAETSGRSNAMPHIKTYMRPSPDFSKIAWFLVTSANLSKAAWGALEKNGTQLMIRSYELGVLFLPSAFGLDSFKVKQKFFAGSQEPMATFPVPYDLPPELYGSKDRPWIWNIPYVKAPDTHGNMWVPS
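Compounds were preincubated with Tdp1 (1 nM final) for 15 min at room temperature before substrate (15 nM final) started a 5 min reaction; beads (10 ug/ml final) were then added for 10 min before AlphaScreen detection.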
TDP1 cell noCPT: qHTS for Inhibitors of human tyrosyl-DNA phosphodiesterase 1 (TDP1): qHTS in cells in absence of CPT; DT40 Tdp1-/- hTDP1 cells, no CPT, ATP luminescence, 48 h; Potency, µM (top dose mostly 46.2 µM), hits mostly inhibitors; 420,000 compounds, 15% hits; AID 686978, 2013; note: nearly all actives have a fitted effect of over 55% in size
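Growth kinetics read by CellTiter-Glo luminescence after ≥48 hr at 37 °C. Cells: DT40 Tdp1-/- stably carrying human TDP1, 400 per well, compound exposure in the absence of CPT (DMSO vehicle).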
Of the large screens only hits and unclear results are named; the others gave an inactive call. Unless noted, calls come from the whole dose curve; as a rule, active = well fitted curve in the direction sought with a large enough effect; inconclusive = small, poorly fitted or top-dose-only effect, or another doubt; inactive = no such curve, though single readings can be large; an effect the other way counts as inactive or inconclusive.

CN(C)c1ccc(/C=N/NC(=O)c2cc(-c3ccc4c(c3)OCO4)n[nH]2)cc1	TDP1 cell CPT 18µM, TDP1 cell noCPT 21µM
COc1cccc(N2CCN(c3ccc4nnc(CCC(=O)O)n4n3)CC2)c1	none (no result: IL-1B inflam inh)
C/C=C(\C)C(=O)NCCN1C2=NC[C@H](Cc3ccc(O)cc3)N2C[C@H]1Cc1ccc(O)cc1	none
O=C1c2ccccc2-c2cc(Br)ccc2NC1O (configuration not stated)	TDP1 cell noCPT inconclusive (no result: TDP1 block)
CCc1ccc(S(=O)(=O)N(C(=O)c2ccncc2)c2ccc(OC(=O)c3ccncc3)cc2)cc1	TDP1 cell CPT inconclusive, IL-1B inflam inh -61, TDP1 cell noCPT inconclusive
CCN([C@H](CO)CC(C)C)S(=O)(=O)c1ccccc1	TDP1 cell CPT inconclusive, TDP1 cell noCPT inconclusive
COc1ccc(C[C@H]2CN3C(=NC[C@H]3C)N2CCNC(=O)c2ccc(C)c(Br)c2)cc1	TGFb inhibitor inconclusive, TDP1 cell CPT 6.5µM, IL-1B inflam inh inconclusive, TDP1 cell noCPT 5.8µM
CCCCc1n[nH]c2c1/C(=N/O)CC(c1ccccc1)C2 (configuration not stated)	TDP1 cell CPT inconclusive, IL-1B inflam inh -58, TDP1 cell noCPT inconclusive
COc1cc(C2CC(=O)N(c3ccccc3)C3=C2C(=O)OC3)cc(OC)c1OC (configuration not stated)	none (no result: IL-1B inflam inh)
COc1ccc(CCNC(=O)CNC(=O)c2ccccc2Br)cc1OC	none (no result: TDP1 block)
O=c1c2ccccc2nc(-c2ccco2)n1Cc1ccccc1	TDP1 cell CPT inconclusive, TDP1 cell noCPT inconclusive
CC(=O)C1=C(C)NC(=O)CC1c1ccccc1Cl (configuration not stated)	none
N#Cc1ccc(Oc2cccc3cccnc23)c([N+](=O)[O-])c1	TDP1 cell noCPT inconclusive (no result: TDP1 block)
COc1ccc(-c2noc(C3CCCN(C(=O)c4ccccc4OC)C3)n2)cc1 (configuration not stated)	TDP1 cell CPT inconclusive, TDP1 cell noCPT 15µM (no result: TDP1 block)
COc1cc(Cl)c(C)cc1NC(=O)CSc1nc2c(c(=O)[nH]1)CCCC2	TDP1 cell CPT inconclusive, TDP1 cell noCPT inconclusive (no result: IL-1B inflam inh)
O=C(CCN1C(=O)/C(=C/c2ccccc2Cl)SC1=S)NC1C=CS(=O)(=O)C1 (configuration not stated)	TDP1 cell CPT 18µM, IL-1B inflam inh -63, TDP1 cell noCPT 23µM
CCCCn1c(SCC(=O)Nc2ccc(C)c(S(=O)(=O)N3CCOCC3)c2)nnc1C(CC)N(C)C (configuration not stated)	none
CCOc1ccc(N(C)S(=O)(=O)c2cc(-c3cc(C)no3)ccc2OC)cc1	TDP1 cell CPT 23µM, TDP1 cell noCPT 15µM
COc1cc(C)ccc1OCCCCOc1ccccc1C(C)=O	TDP1 cell CPT 1.8µM, TDP1 cell noCPT inconclusive
Cc1ccccc1C(=O)N1CCC(C(=O)Nc2ccc(S(=O)(=O)N3CCCC3)cc2)CC1	TDP1 cell CPT inconclusive, TDP1 cell noCPT 18µM
CCc1ccccc1Nc1nn2c(=O)c3ccc(C(=O)NCc4ccccn4)cc3nc2s1	TDP1 cell CPT inconclusive, TDP1 cell noCPT 12µM
C/C(=N\Nc1nncc2ccccc12)c1cccc(OC(F)F)c1	TDP1 cell noCPT inconclusive
Cc1ccc(F)cc1NC(=O)CCc1c(C)nn(-c2ccc(N3CCCC3)nn2)c1C	TDP1 cell CPT inconclusive, TDP1 cell noCPT inconclusive (no result: IL-1B inflam inh)
c1ccc(-c2nnc(CN3CCCCC3)o2)cc1	none (no result: TDP1 block)
Cc1cnc(C(=O)Nc2ccc(C)c(S(=O)(=O)N(C)C)c2)cn1	TDP1 cell CPT inconclusive, TDP1 cell noCPT 15µM
Cc1cccc(NNC(=S)Nc2c(C)cccc2C)c1	TGFb inhibitor inconclusive, TDP1 cell CPT inconclusive, IL-1B inflam inh -102, TDP1 cell noCPT inconclusive
O=C(O)/C(=C\c1ccc(-c2ccccc2[N+](=O)[O-])o1)c1ccccc1	none (no result: TDP1 block)
CC(=O)/C(=C(/O)c1ccccc1)c1nc2ccccc2[nH]1	none
NC(=O)C1CCN(c2ccc(S(=O)(=O)N3CCC(Cc4ccccc4)CC3)cn2)CC1	TGFb inhibitor inconclusive, TDP1 cell CPT inconclusive, TDP1 cell noCPT 13µM
CCOc1ccccc1CNC(=O)CCc1c(C)nn(-c2ccc(N3CCCCC3)nn2)c1C	TGFb inhibitor inconclusive, TDP1 cell CPT inconclusive, TDP1 cell noCPT 21µM (no result: IL-1B inflam inh)
CCc1nn(C(C)C(=O)NC2CCCCCC2)c(=O)c2cc3occc3n12 (configuration not stated)	none
CCCCCCCn1ccc(=N)cc1	TGFb inhibitor inconclusive, TDP1 cell CPT 0.52µM, IL-1B inflam inh inconclusive, TDP1 cell noCPT 0.52µM
O=C(NCc1cccc(F)c1)c1cccc(NC(=O)c2nsc3ccccc23)c1	TDP1 cell CPT 23µM, TDP1 cell noCPT 23µM (no result: IL-1B inflam inh)
O=C(c1cc([N+](=O)[O-])ccc1N1CCOCC1)N1CCCCC1	TGFb inhibitor inconclusive
Cc1c(Cl)cccc1NC(=O)Cn1c(=O)nc(-c2ccccc2)c2ccccc21	TDP1 cell CPT inconclusive, TDP1 cell noCPT 16.4µM (no result: IL-1B inflam inh)
O=C(c1ccccc1)n1c2ccccc2c(=O)n1-c1ccccc1CCl	TDP1 cell CPT inconclusive, TDP1 cell noCPT inconclusive (no result: TDP1 block)
CC1CCC(CC(=O)O)(C(=O)O)CC1 (configuration not stated)	none (no result: TDP1 block)
Cc1ccc(CNC(=O)CCNC(=O)c2ccc([N+](=O)[O-])cc2)cc1	none
CC(C)CCNC(=O)c1cc(-c2ccc(Br)s2)nc2ccccc12	TDP1 cell CPT 14.6µM, TDP1 cell noCPT inconclusive (no result: IL-1B inflam inh)
COc1cccc(C(NC(C)=O)c2nc(-c3cnn(C)c3)cs2)c1 (configuration not stated)	TDP1 cell CPT inconclusive (no result: TDP1 block)
CCn1c(=O)cc(SCC(=O)N2CCN(c3cc(C)ccc3C)CC2)c2ccccc21	TGFb inhibitor inconclusive, TDP1 cell CPT 16.4µM, TDP1 cell noCPT inconclusive (no result: IL-1B inflam inh)
CC(C)C(c1nnnn1Cc1ccc2c(c1)OCO2)N1CCN(C)CC1 (configuration not stated)	TGFb inhibitor inconclusive
O=C1CN(C(=O)CSc2nc3ccccc3n2CCc2ccccc2)c2ccccc2N1	TDP1 cell CPT inconclusive, TDP1 cell noCPT 23µM
